Assay results as given in PubChem BioAssay AID651650 (Sanford-Burnham Center for Chemical Genomics, 2012).

Target: Neuropilin-1 (Homo sapiens) (UniProt O14786)
Assay: blockers of CendR peptide binding to NRP-1 – biochemical, FP and AlphaScreen panel, dose response (AID 651650)
Conditions: NRP-1 b1b2 / RPARPAR peptide binding, FP or AlphaScreen; run 1, at 100 µM (top of the series)

Chain of Neuropilin-1 (Homo sapiens) (O14786 whole entry, looked up): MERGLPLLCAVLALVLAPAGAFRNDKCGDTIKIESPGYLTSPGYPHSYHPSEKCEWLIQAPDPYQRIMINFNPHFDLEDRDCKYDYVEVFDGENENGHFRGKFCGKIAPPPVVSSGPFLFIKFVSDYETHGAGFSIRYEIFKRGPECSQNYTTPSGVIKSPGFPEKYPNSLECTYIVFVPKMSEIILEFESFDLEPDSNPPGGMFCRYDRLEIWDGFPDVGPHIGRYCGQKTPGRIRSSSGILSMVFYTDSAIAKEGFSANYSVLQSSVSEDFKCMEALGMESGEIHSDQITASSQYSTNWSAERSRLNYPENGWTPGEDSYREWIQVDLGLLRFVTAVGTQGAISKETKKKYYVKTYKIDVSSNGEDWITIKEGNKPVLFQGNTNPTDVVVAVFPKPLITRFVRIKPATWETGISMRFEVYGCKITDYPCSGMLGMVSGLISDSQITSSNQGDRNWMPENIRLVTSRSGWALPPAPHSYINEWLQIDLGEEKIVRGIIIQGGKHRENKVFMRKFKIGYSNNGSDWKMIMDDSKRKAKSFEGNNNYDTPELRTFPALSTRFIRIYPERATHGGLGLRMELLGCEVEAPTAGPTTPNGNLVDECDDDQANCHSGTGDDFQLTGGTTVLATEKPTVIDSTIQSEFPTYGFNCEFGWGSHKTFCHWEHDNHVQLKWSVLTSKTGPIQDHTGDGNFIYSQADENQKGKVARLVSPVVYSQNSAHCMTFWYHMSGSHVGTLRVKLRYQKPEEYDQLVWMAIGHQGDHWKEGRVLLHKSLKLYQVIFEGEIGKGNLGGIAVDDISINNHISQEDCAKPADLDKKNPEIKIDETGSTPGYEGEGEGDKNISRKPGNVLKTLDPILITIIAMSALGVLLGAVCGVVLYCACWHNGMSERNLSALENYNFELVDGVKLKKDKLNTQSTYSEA

Structure (SMILES)	inhibition
Cn1c(=O)c2[nH]c(COc3ccccc3)nc2n(C)c1=O	16.6%
CN(c1ccc(OCC(=O)OCC(=O)Nc2ccc([N+](=O)[O-])cc2)cc1)S(=O)(=O)c1cccs1	58.7%
O=C(Nc1cccc(S(=O)(=O)N2CCCCC2)c1)c1ccc([N+](=O)[O-])o1	52.5%
NC1=NC[C@@H](Cc2ccc(O)cc2)N1CCCCC1CCCCC1	26.5%
Cc1ccccc1S(=O)(=O)Nc1nc2ccccc2nc1NCCO	25.8%
Cc1ccc(Cn2c(C(C)Nc3nc(-c4ccc(Cl)c([N+](=O)[O-])c4)cs3)nc3cc(C(F)(F)F)ccc32)cc1 (configuration not stated)	41.6%
Cc1nc(SCc2ccc(C(=O)O)cc2)nc2c1CCCC2	41.7%
Cc1ccsc1C(=O)N1CCCC(CO)(Cc2ccccc2F)C1 (configuration not stated)	17.8%
CC(Oc1ccccc1)C(=O)NC1=NCCS1 (configuration not stated)	51.9%
c1cc(CNc2ccc3c(c2)OCO3)ccn1	27.1%
CN(Cc1ccccc1)C(=O)c1nc[nH]c1C(=O)N1CCN(C(=O)OC(C)(C)C)CC1	53.3%
CCOC(=O)N1CCN(C(=O)c2cc(COc3ccc(OC)cc3Cl)on2)CC1	37.8%
CC(C)OC(=O)CSc1nnc(-c2ccccn2)n1-c1ccccc1	-4.4%
COc1cccc(OCC(=O)NNC(=S)Nc2ccc(Cl)cc2Cl)c1	27.2%
COc1ccc([C@H]2/C=C\CN(S(C)(=O)=O)[C@@H](C)C(=O)N2Cc2ccc(F)cc2)cc1	28.8%
O=C(O)C1CCN(C(=O)c2ccc(Cl)cc2)CC1	32%
CC(C)(C)c1nc(SCC(=O)NCc2ccco2)c2ccccc2n1	44.2%
